The source made the active and inactive calls. The calls were made as follows: active = hit-call score of the fitted dose curve at least 0.9, where 1 is the maximum; inconclusive = response in the unintended direction; inactive = score below 0.9.
biological target: Peroxisome proliferator-activated receptor gamma (Homo sapiens) (UniProt P37231); test: OT_PPARg_PPARgSRC1_1440: Odyssey Thera (OT) 24-hour Protein-Complementation Assay for Peroxisome Proliferator-activated Receptor Gamma/ SRC-1 Co-activator (AID 2283388);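 also: nuclear to cytoplasmic ratio of reconstituted Venus YFP fluorescence in fixed imaged cells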
Sequence (P37231 whole entry, looked up, the tested form may be a part): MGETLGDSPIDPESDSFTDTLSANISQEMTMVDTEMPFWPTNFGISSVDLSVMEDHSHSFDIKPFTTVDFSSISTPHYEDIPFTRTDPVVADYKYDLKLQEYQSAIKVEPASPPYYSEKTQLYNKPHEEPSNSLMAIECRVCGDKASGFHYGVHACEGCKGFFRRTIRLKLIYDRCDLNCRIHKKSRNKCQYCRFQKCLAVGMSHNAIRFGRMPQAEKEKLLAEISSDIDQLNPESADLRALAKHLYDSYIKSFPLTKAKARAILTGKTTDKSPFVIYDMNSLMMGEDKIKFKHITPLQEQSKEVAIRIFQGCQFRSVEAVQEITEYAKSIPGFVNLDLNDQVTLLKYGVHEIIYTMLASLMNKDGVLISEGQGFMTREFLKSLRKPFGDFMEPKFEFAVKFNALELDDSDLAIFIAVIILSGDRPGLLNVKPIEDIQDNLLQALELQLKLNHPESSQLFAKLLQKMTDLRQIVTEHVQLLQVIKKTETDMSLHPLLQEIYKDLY
Experimental: OT_PPARg_PPARgSRC1_1440 is a cell-based assay that uses HEK293T, a human kidney cell line, with measurements taken at 24 hours after chemical dosing in a 384-well plate.OT_PPARg_PPARgSRC1_1440 is one of one assay component(s) measured or calculated from the OT_PPARg_PPARgSRC1_1440 assay. It is designed to make measurements of protein fragment complementation, a form of binding reporter, as detected with fluorescence intensity signals by Protein-fragment Complementation technology.Data from the assay component OT_PPARg_PPARgSRC1_1440 was analyzed into 1 assay endpoint. This assay endpoint, OT_PPARg_PPARgSRC1_1440, was analyzed in the positive analysis fitting direction relative to DMSO as the negative control and baseline of activity. Using a type of binding reporter, measures of receptor for gain-of-signal activity can be used to understand the binding at the pathway-level as they relate to the gene PPARG. Furthermore, this assay endpoint can be referred to as a primary readout, because the performed assay has only produced 1 assay endpoint. To generalize the intended target to other relatable targets, this assay endpoint is annotated to the nuclear receptor intended target family, where the subfamily is non-steroidal.
The OT PPARg/SRC-1 assay assessed receptor-chemical interactions using a rapidly maturing, intensely fluorescent mutant of YFP known as Venus, rationally dissected into two separate fragments. The fragments were obtained as follows: first, fragments coding for YFP1 and YFP2 (corresponding to amino acid residues 1-158 and 159-239 of the full length YFP, respectively) were generated by oligonucleotide synthesis (Blue Heron Biotechnology), and then PCR mutagenesis was used to generate the mutant fragments IFP1 and IFP2. Fusion constructs were transfected into HEK293T cells with a (Gly4Ser)2 linker between the PPARg/SRC-1 and YFP fragment genes to facilitate complementation when interacting proteins bring fragments into close proximity. The construct is transiently transfected in HEK293T cells 48 hours prior to treatment with test compounds. Cells are seeded into optical quality 384-well poly-D-lysine coated plates in MEM alpha medium (Invitrogen) supplemented with 10 percent FBS (Gemini Bio-Products) 1 percent penicillin and 1 percent streptomycin, and grown in 37C incubator equilibrated to 5 percent CO2. Cells are allowed to adhere for 24 hours prior to treatment with compounds of interest or controls for 24 hours. Cells are fixed in 4 percent formaldehyde and stained with Draq5 (BioStatus) to identify cells and subcellular compartment boundaries prior to signal detection. 8 Images per well were acquired on an Evotec Opera at 2 wavelengths (488 and 635nm), and the ratio of fluorescence in the nucleus relative to fluorescence in the cytoplasm (N/C Ratio) in the 488nm channel was calculated for a minimum of 350 cells per image.

outcome, inactive:
O=S(=O)(O)c1ccccc1
N=C(N)c1ccc(OCCCCCOc2ccc(C(=N)N)cc2)cc1
CCCCc1oc2ccccc2c1C(=O)c1cc(I)c(OCCN(CC)CC)c(I)c1
CCc1ccccc1O
O=C(O)c1cccc(C(=O)O)n1
C[C@]12CC[C@@H]3c4ccc(O)cc4CC[C@H]3[C@@H]1C[C@@H](O)[C@@H]2O
CCCCCCCCCCCCOC(=O)c1cc(O)c(O)c(O)c1
NS(=O)(=O)O
CCC(C)c1ccccc1O (stereo unspecified)
O=C1NS(=O)(=O)c2ccccc21
CC(C)c1c(C(=O)Nc2ccccc2)c(-c2ccccc2)c(-c2ccc(F)cc2)n1CC[C@@H](O)C[C@@H](O)CC(=O)O
CCCCC(CC)C(=O)O (stereo unspecified)
O=C(O)C(=O)O
CCCCCCCCCCCC(=O)O
CCCCCC(C)OC(=O)COc1ccc(Cl)c2cccnc12 (stereo unspecified)
CCCCc1ccc2ccccc2c1S(=O)(=O)O
C=CC(C)(CCC=C(C)C)OC(C)=O (stereo unspecified)
Cc1cc(Cc2cc(C)cc(C(C)(C)C)c2O)c(O)c(C(C)(C)C)c1
c1cnc2c(c1)ccc1cccnc12
CCCCCCc1ccc(N)cc1
NCc1cccc(CN)c1
OCC(CO)(CBr)CBr
CC(O)COc1ccccc1 (stereo unspecified)
NC(=NCCCCCCN=C(N)/N=C(\N)Nc1ccc(Cl)cc1)/N=C(\N)Nc1ccc(Cl)cc1
NCCN
CC(=O)Nc1ccc(O)cc1
O=C(CCCN1CCC(O)(c2ccc(Cl)cc2)CC1)c1ccc(F)cc1
CCCCCCC(C)(C)C(=O)O
Cc1cc(C(C)(C)C)c(O)c(C(C)(C)C)c1
Cc1ccc(C)c(S(=O)(=O)O)c1
CCCCCCCCCCCC
CN(Cc1cnc2nc(N)nc(N)c2n1)c1ccc(C(=O)N[C@@H](CCC(=O)O)C(=O)O)cc1
Cc1cc(C(=C2C=CC(=Nc3ccc(S(=O)(=O)O)cc3)C=C2)c2ccc(Nc3ccc(S(=O)(=O)O)cc3)cc2)cc(S(=O)(=O)O)c1N
CC(C)[C@@H]1CC[C@@H](C)C[C@H]1O
COc1cc([N+](=O)[O-])ccc1N
CCCCCCCCCC=CCC1CC(=O)OC1=O (stereo unspecified)

— PubChem BioAssay (EPA / NIEHS)
